Sampled rows, rich in hits. Any-hit rate of the full collection: about 4.1%.
PfHsp90 yeast 2 = inhibits growth of yeast expressing Plasmodium falciparum Hsp90; S. cerevisiae expressing PfHsp90, BacTiter-Glo ATP, 48 h; yeast lacking PDR1 and PDR3 efflux regulators; inhibition, % at 9.4 µM; 0.32% of 310,000 active; AID 504621;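 active = every replicate shows inhibition above about 80%, whatever the replicate mean, limit read from the data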;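 note: 0% = DMSO neutral controls and 100% = 20 µM radicicol positive controls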
NLRP3 yeast inh = blocks the NALP3 inflammasome reconstituted in yeast | Yeast reconstituted NLRP3/ASC/caspase-1, beta-gal luminescence, 24 h | inhibition, % at 10 µM | 0.39% of 330,000 active;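 active = inhibition of 50% or more; inactive = inhibition below 50%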;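 note: plate controls were induced DMSO wells for no effect and uninduced yeast grown without galactose for full effect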
NALP1 inh = NALP1 inhibition. AID 2071. inhibition, % at 10 µM. 0.61% of 280,000 active. S. cerevisiae NALP1/ASC/caspase-1 growth, X-gal OD620, 72 h; in the data active = inhibition mostly above about 24%, no sharp cut-off; inactive = mostly below about 32%
tim10-1 inh = inhibits growth of tim10-1 mutant yeast; S. cerevisiae tim10-1 ts strain growth, BacTiter-Glo, 24 h; inhibition, % at 20 µM; 2.2% of 330,000 active; AID 463190;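 active = inhibition of at least 40%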;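 note: mutant grown at 25 °C; 0% = DMSO wells with yeast and 100% = wells holding no yeast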
tim23-1 inh = inhibits growth of tim23-1 mutant yeast. AID 463212. S. cerevisiae tim23-1 growth, BacTiter-Glo luminescence, 24 h. inhibition, % at 20 µM. 1.3% of 330,000 active;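 active = growth inhibition of the mutant yeast at or above 50%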;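 note: temperature-sensitive mutant grown at 25 °C; plate controls were DMSO-treated mutant yeast for no effect and medium wells lacking yeast for full effect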
TIM10 inh = growth inhibitors of TIM10 yeast strain; S. cerevisiae TIM10 strain growth, BacTiter-Glo luminescence, 24 h; inhibition, % at 10 µM; 1.4% of 330,000 active; AID 463195;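 active = inhibition of 40% or more at the single tested concentration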;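 note: wild-type TIM10 isogenic control strain grown at permissive 25 °C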
tim23-1 conf = tim23-1 yeast growth inhibition, confirmed; shares compounds with tim23-1 inh; S. cerevisiae tim23-1 growth, BacTiter-Glo luminescence, 24 h; inhibition, % at 20 µM; 83% of 4,400 active; AID 463218;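 active = inhibition above about 39% in either of two replicate wells at 20 µM, limit read from the data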;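 note: temperature-sensitive tim23-1 mutant grown at 25 °C; 0% = DMSO wells with yeast and 100% = medium wells without yeast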
Active calls of the source: *; . = no result shown.

SMILES	PfHsp90 yeast 2	NLRP3 yeast inh	NALP1 inh	tim10-1 inh	tim23-1 inh	TIM10 inh	tim23-1 conf
CCN1C(=O)/C(=C/c2nc3ccccc3c(=O)n2-c2ccc(C)cc2)c2ccccc21	-11	16	22	40	52*	10	41*
O=[N+]([O-])c1ccc2c(c1N1CCCCC1)=NC1(CCCCC1)[N+]=2[O-]	-7	17	0	35	54*	27	42*
CC(=O)Nc1ccc(C2=CC(=O)C[C@H](c3ccc(Cl)cc3)C2)cc1	-24	8	.	19	51*	16	42*
O=C(NCC(c1cccs1)N1CCOCC1)c1cccc([N+](=O)[O-])c1 (stereo not given)	1	9	30	8	6	8	.
Cn1ccnc1SCC(=O)n1c2c(c3ccccc31)CCCC2	-7	-1	26	29	51*	39	41*
CS(=O)(=O)c1nc(-c2ccc(F)cc2)cc(C(F)(F)F)n1	9	.	25	.	.	.	.
Cc1ccc2c(c1)C(=O)C(=O)N2CC(=O)OC(C)C	15	7	8	19	15	6	.
O=C(Cn1c(-c2ccccc2)noc1=O)Nc1ccc(N2CCCCCC2)cc1	0	6	36*	39	51*	29	42*
Cc1cc([N+](=O)[O-])cc(/C=N/n2c(C)nc3ccccc3c2=O)c1O	-41	35	2	11	79*	8	66*
Cc1ccc(CC(=O)Nc2ncc([N+](=O)[O-])s2)cc1	-1	17	-2	30	46	36	.
CCCC(=O)N(CCN1CCOCC1)c1nc2c(OC)ccc(C)c2s1	-21	17	-4	10	1	3	.
O=C(c1ccco1)N1CCN(C(=S)Nc2ccc(F)c(Cl)c2)CC1	24	2	31	8	13	16	.
CCC(=O)NC(c1ccc(C)cc1)c1ccc2cccnc2c1O (stereo not given)	112*	28	-37	1	62*	2	58*
CC(C)C(NC(=O)c1ccccc1F)C(=O)NCCCn1ccnc1 (stereo not given)	-3	7	.	8	5	4	.
O=C(/C=C/c1cccc(F)c1)NCCCn1ccnc1	-3	3	9	10	-3	-9	.
CC(C)(C)OC(=O)N1CCC(C(=O)Nc2ccc(C(=O)NCCc3ccccc3)cc2)CC1	2	.	.	.	.	.	.
Cc1ccc(S(=O)(=O)c2c(C)nn(C(C)(C)C)c2OC(=O)c2cccs2)cc1	2	12	36	30	51*	24	39
CCN1CCN(CCCNC(=O)CNC(=O)c2nn(-c3ccc(OC)cc3OC)c(=O)c3ccccc23)CC1	2	7	10	-7	5	2	.
CCOC(=O)Nc1nc(-c2ccccc2)c(C(=O)c2ccc(Cl)cc2)s1	-18	23	15	34	53*	34	59*
COCc1[nH]nc2c1C(c1ccsc1)C(C#N)=C(N)O2 (stereo not given)	-6	21	12	22	15	13	.
CCCCn1c(O)c(/C=C2\C=NN=C2c2ccccc2)sc1=S	0	-1	29	38	29	9	.
CCOC(=O)N1CCC(NC(=O)c2oc3c(C)c(C)ccc3c2C)CC1	-4	20	10	37	60*	30	58*
CC(C)(C)n1nnnc1C(c1cccnc1)N1CCN(c2cccc(C(F)(F)F)c2)CC1 (stereo not given)	18	-16	9	-26	-83	-51	.
CN(C(=O)C1CC1)C1CCS(=O)(=O)C1 (stereo not given)	-6	6	.	-31	-6	-8	.
CN(C)S(=O)(=O)c1ccc(C(=O)OCn2nnc3ccccc3c2=O)cc1	-1	9	22	5	54*	-11	32
SMILES	PfHsp90 yeast 2	NLRP3 yeast inh	NALP1 inh	tim10-1 inh	tim23-1 inh	TIM10 inh	tim23-1 conf
Cc1ccc(S(=O)(=O)N2CCC3(CC2)OCCN3S(=O)(=O)c2cccs2)cc1	-16	12	.	35	38	5	.
C=C(C(=O)Oc1ccccc1C(C)(C)C)c1ccccc1	.	24	.	39	59*	37	56*
CN1C(=O)/C(=C2\SC(N3CCCCCC3)=NC2=O)c2ccccc21	-10	6	12	32	55*	33	44*
O=Cc1cnc2ccccc2c1-c1ccccc1	-21	21	4	12	63*	2	58*
Cc1ccc(S(=O)(=O)N2C[C@@H]3[C@H]4CC[C@H](C4)[C@@H]3[C@@H](C)[C@H]2c2ccco2)cc1	10	.	.	28	50*	8	34
O=C(Nc1ccc2nsnc2c1)c1cccs1	9	-10	11	16	19	18	.

Assay outcomes: PubChem BioAssay, several laboratories
